Most compounds without a hit are left out; they make up all but 10% or so of the library.
Luciferase inh: blocks purified firefly luciferase enzyme activity; hit rate 2.5% among 76,000; purified P. pyralis luciferase, luminescence, biochemical; P08659; Potency, µM (series often up to 115 µM), usual class: inhibitors; AID 1347043; also: % is scaled to controls: 0 for no effect and ±100 for the full control effect; nearly all actives have a fitted effect of over 65% in size
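Cell-free enzyme assay, 10nM P. pyralis luciferase, luciferin and ATP each at 10uM. Inhibition profiled over a 6-point titration, read as luminescence.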
NPR1 antag: human Npr1 receptor antagonism; P16066; HEK293 hNpr1 GloSensor cGMP, ANP-stimulated luminescence; Potency, µM (titrated, usually from 46.3 µM), for the others: at the top dose activity change, negative = inhibition, most hits filed as inhibitors; hit rate 1.6% among 76,000; calls by dose curve; also: % is scaled to controls: 0 for no effect and ±100 for the full control effect; nearly all actives have a fitted effect of over 60% in size
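Compound pre-incubated 30 min at room temperature on GloSensor-loaded HEK293 cells stably carrying hNpr1 and the pGS-40F cGMP biosensor. Stimulation uses hNppA at 0.1 nM final; luminescence is taken at baseline and 20 min post-agonist.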
NIH3T3 tox: kills NIH 3T3 cells | hit rate 4.3% among 94,000 | NIH 3T3 viability, CellTiter-Glo ATP luminescence, 48-72 h | Potency, µM (highest dose often 96.7 µM), inactives show at the top dose activity change, negative = cytotoxicity, hits mostly inhibitors; also: % is scaled to controls: 0 for no effect and ±100 for the full control effect; nearly all actives have a fitted effect of over 55% in size
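NIH 3T3 cells at 400 cells/well received 23 nL of compound by pintool and were incubated 48 or 72 h at 37 °C. Viability was read as ATP-coupled CellTiter-Glo luminescence.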
HEK cytotox: cytotoxic compounds in HEK 293 cells; AID 1345083; Potency, µM (titrated, usually from 115 µM), inactives show at the top dose activity change, negative = cytotoxicity, usual class: inhibitors; HEK 293 viability, ATP luminescence (CellTiter-Glo), 48-72 h; hit rate 6.6% among 94,000; also: % is scaled to controls: 0 for no effect and ±100 for the full control effect; nearly all actives have a fitted effect of over 60% in size
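Luminescence from cellular ATP, measured with CellTiter-Glo, indicates HEK 293 viability. Cells plated at 250 cells/well are treated with compound for 48 or 72 hr at 37 degree Celsius before reagent addition.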
GPT2 inhibitor: blocks human glutamate pyruvate transaminase 2; Q8TD30; Recombinant GPT2, coupled pyruvate oxidase/HRP Amplex Red fluorescence; Potency, µM (titrated, usually from 57.7 µM), for the others: at the top dose activity change, negative = inhibition, hits mostly inhibitors; hit rate 0.25% among 100,000; also: % is scaled to controls: 0 for no effect and ±100 for the full control effect; nearly all actives have a fitted effect of over 60% in size
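Fluorescence read-out: pyruvate from GPT2 turnover coupled to pyruvate oxidase, HRP and Amplex Red (0.2mM ThPP, 0.2U/mL PO and HRP, 50uM Amplex final). Substrates 250uM a-KG, 2mM L-alanine; enzyme 10ng/uL; 30 min RT.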
NPR1 antag cnf: hNpr1 antagonism, confirmation assay | hit rate 76% among 1,400 | Potency, µM (top dose mostly 57.6 µM), for inactives: at the top dose activity change, negative = inhibition, hits mostly inhibitors | HEK293 hNpr1 cGMP GloSensor luminescence, ANP-stimulated | shares compounds with NPR1 antag; calls by dose curve; also: nearly all actives have a fitted effect of over 70% in size
Npr2 selectivity: antagonizes human Npr2, subtype selectivity check; hit rate 67% among 1,400; shares compounds with NPR1 antag; HEK293 hNpr2 GloSensor cGMP luminescence, CNP-stimulated; Potency, µM (series often up to 57.6 µM), inactives show at the top dose activity change, negative = inhibition, usual class: inhibitors; calls by dose curve; also: nearly all actives have a fitted effect of over 70% in size
FLuc inh counter: inhibits firefly luciferase, false Npr1 antagonist flag | hit rate 0.7% among 1,400 | shares compounds with NPR1 antag | Potency, µM (doses to about 57.6 µM), without a hit: at the highest dose activity change, negative = inhibition, actives largely listed as inhibitors | purified FLuc enzyme, luminescence, Km substrate; also: 0% is about no effect
GloSensor ctrl: control cell line activity, Npr1 antagonist counter-screen; shares compounds with NPR1 antag; HEK293 GloSensor cGMP, SNP-stimulated, luminescence; Potency, µM (top dose mostly 57.6 µM), for the others: top-dose activity change, negative = inhibition, hits mostly inhibitors; hit rate 69% among 1,400; AID 1347051; calls by dose curve; also: % is scaled to controls: 0 for no effect and ±100 for the full control effect; nearly all actives have a fitted effect of over 70% in size
* hit, by the source's call; [ ] = another dose, or the depositor's remark. Unless noted, calls follow the shape of the dose curve; as a rule, active = well fitted curve in the direction sought with a large enough effect; inconclusive = small, poorly fitted or top-dose-only effect, or another doubt; inactive = no such curve, though single readings can be large; an effect the other way counts as inactive or inconclusive. Potency is read from the fitted curve at half-maximal effect.

COc1ccc(S(=O)(=O)N2CCc3c(C(=O)Nc4cccc(C)c4)cccc32)cc1 was read as Luciferase inh inactive, NPR1 antag inconclusive, NIH3T3 tox inconclusive, HEK cytotox 18µM*, GPT2 inhibitor 4%, NPR1 antag cnf inconclusive, Npr2 selectivity inconclusive, FLuc inh counter -11% and GloSensor ctrl inconclusive.
CC(C)Cc1cc(C[C@@H]2C[C@H](NC3CCOCC3)C2(C)C)no1 was read as Luciferase inh inactive, NPR1 antag 5%[70.6 µM], NIH3T3 tox -9%[138 µM], HEK cytotox -12%[172 µM] and GPT2 inhibitor 3%[88.5 µM].
For CC(=O)N1CCc2cc(S(=O)(=O)CCC(=O)N3CCC(CCOc4ccccc4)C3)ccc21 (centres undefined) the results were Luciferase inh inactive, NPR1 antag 10µM*, NIH3T3 tox -20%, HEK cytotox -17%, GPT2 inhibitor inactive, NPR1 antag cnf 27µM*, Npr2 selectivity inconclusive, FLuc inh counter 3% and GloSensor ctrl inconclusive.
COc1ccc(S(=O)(=O)N2CCOC[C@H](Oc3ccc(C(F)(F)F)cc3)C2)cc1 was read as Luciferase inh inactive, NPR1 antag inconclusive, NIH3T3 tox inconclusive, HEK cytotox inconclusive and GPT2 inhibitor -7%[88.5 µM].
Screening CN(Cc1ccccc1C(F)(F)F)C(=O)c1ccccc1 returned Luciferase inh inactive, NPR1 antag 23%[70.6 µM], NIH3T3 tox -16%[138 µM], HEK cytotox inconclusive and GPT2 inhibitor 1%[88.5 µM].
`CCc1ccc(CN2CCCC23Cc2ccccc2CNC3=O)s1` (centres undefined) gave NIH3T3 tox inconclusive, HEK cytotox inconclusive, GPT2 inhibitor inactive, NPR1 antag cnf -21%, Npr2 selectivity -5%, FLuc inh counter 4% and GloSensor ctrl 0%.
Screening N#Cc1ccc(CN2CCC3(CC2)CC(=O)c2ccccc2O3)cc1 returned Luciferase inh inactive, NPR1 antag 28µM*, NIH3T3 tox inconclusive, HEK cytotox inconclusive, GPT2 inhibitor -14%[88.5 µM], NPR1 antag cnf 31µM*, Npr2 selectivity 35µM*, FLuc inh counter 2%[86.2 µM] and GloSensor ctrl 25µM*.
For N#Cc1cccc(-c2ccnc(N[C@H]3CO[C@H]4[C@@H]3OC[C@H]4OC(=O)Nc3ccc(Oc4ccccc4)cc3)n2)c1 the results were Luciferase inh inactive, NPR1 antag inconclusive, NIH3T3 tox inconclusive, HEK cytotox inconclusive, GPT2 inhibitor -4%, NPR1 antag cnf inconclusive, Npr2 selectivity -25%, FLuc inh counter -2% and GloSensor ctrl inconclusive.
`COc1cccc(C(=O)N2CCC3(C2)NC(=O)N(Cc2ccc(Cl)cc2)C3=O)c1` (centres undefined) gave Luciferase inh inactive, NPR1 antag inconclusive, NIH3T3 tox inconclusive, HEK cytotox inconclusive, GPT2 inhibitor inactive, NPR1 antag cnf inconclusive, Npr2 selectivity inconclusive, FLuc inh counter 1% and GloSensor ctrl -29%.
`O=C(C[C@@H]1CCNC[C@@H]1Cc1cc(CC2CCCCC2)on1)NCc1ccccc1` gave Luciferase inh inactive, NPR1 antag 14µM*, NIH3T3 tox 32µM*, HEK cytotox inconclusive, GPT2 inhibitor 5%[88.5 µM], NPR1 antag cnf 20µM*, Npr2 selectivity 28µM*, FLuc inh counter 5%[86.2 µM] and GloSensor ctrl 18µM*.
`COc1cccc(-c2noc(CC3CCN(C(=O)c4cc(Cl)ccc4F)CC3)n2)c1` gave Luciferase inh inactive, NPR1 antag 8.9µM*, NIH3T3 tox inconclusive, HEK cytotox inconclusive, GPT2 inhibitor 3%, NPR1 antag cnf 12µM*, Npr2 selectivity 19µM*, FLuc inh counter 0% and GloSensor ctrl 14µM*.
For O=C(Cc1ccc(F)cc1)N1CCC(Cc2nc(-c3ccc(F)cc3)no2)CC1 the results were Luciferase inh inactive, NPR1 antag 13µM*, NIH3T3 tox inconclusive, HEK cytotox inconclusive, GPT2 inhibitor -4%, NPR1 antag cnf 14µM*, Npr2 selectivity 14µM*, FLuc inh counter 3% and GloSensor ctrl 11µM*.
For CC1(c2ccccc2)N(Cc2ccccc2C#N)C(=O)OC12CCN(Cc1c[nH]c3ccccc13)CC2 (centres undefined) the results were Luciferase inh inactive, NPR1 antag inconclusive, NIH3T3 tox 22µM*, HEK cytotox 14µM*, GPT2 inhibitor -12%, NPR1 antag cnf 19µM*, Npr2 selectivity 19µM*, FLuc inh counter 0% and GloSensor ctrl -9%.
`CN1[C@@H](CCC(=O)N2CCN(c3ccccn3)CC2)CNC(=O)[C@@H]2[C@H]1CCN2Cc1ccc(CO)o1` gave Luciferase inh inactive, NPR1 antag 5%, NIH3T3 tox -4%, HEK cytotox inactive and GPT2 inhibitor 1%.
O=C(CO)N1CCC(c2[nH]nc(-c3ccc(Cl)cc3)c2-c2ccncn2)CC1 was read as GPT2 inhibitor inactive.
Screening O=C(c1cccc(Br)c1)N1CCN(c2cc(-c3cccs3)[nH]n2)CC1 returned Luciferase inh inactive, NPR1 antag -30%, NIH3T3 tox inconclusive, HEK cytotox inconclusive, GPT2 inhibitor inactive, NPR1 antag cnf inconclusive, Npr2 selectivity inconclusive, FLuc inh counter -2% and GloSensor ctrl -11%.
For Nc1nc2c(cnn2CCc2ccccc2)c2nc(-c3ccco3)nn12 the results were GPT2 inhibitor -8%.
Screening Cc1ccc(-n2ncc3c2CCCC3NC(=O)c2cc(C(C)C)no2)cc1C (centres undefined) returned Luciferase inh inactive, NPR1 antag 14µM*, NIH3T3 tox inconclusive, HEK cytotox inconclusive, GPT2 inhibitor -17%, NPR1 antag cnf 17µM*, Npr2 selectivity 17µM*, FLuc inh counter -7% and GloSensor ctrl 12µM*.
CCOc1ccc(C(O)Cn2ccn3nc(-c4ccccc4C)cc3c2=O)cc1 (centres undefined) was read as Luciferase inh inactive, NPR1 antag 13µM*, NIH3T3 tox inconclusive, HEK cytotox 35µM*, GPT2 inhibitor inactive, NPR1 antag cnf 17µM*, Npr2 selectivity inconclusive, FLuc inh counter 0% and GloSensor ctrl 11µM*.

Screens as filed in PubChem.
